G9a block: G9a (human) methyltransferase inhibition. Q96KQ7. G9a H3K9 monomethylation, AlphaScreen, 2 h. Potency, µM (titrated, usually from 102 µM), for the others: at the highest dose activity, negative = inhibition, actives largely listed as inhibitors. 350,000 tested, 8.8% active; further: potency means the concentration at half of the fitted maximal effect; on the % scale 0 is the no-effect control and ±100 the full control effect; nearly all actives have a fitted effect of over 75% in size
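AlphaScreen read-out: biotin-H3K9 peptide (500 nM) methylation by 20 nM enzyme with 20 uM SAM, 2 h at room temperature after 15 min compound preincubation; anti-monomethyl H3K9 antibody plus donor/acceptor beads, 10 min dark.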
BAZ2B block: inhibitors of human BAZ2B bromodomain. Q9UIF8. AlphaScreen BAZ2B-H3K14Ac peptide displacement. Potency, µM (highest dose often 114 µM), inactives show at the top dose activity change, negative = inhibition, actives largely listed as inhibitors. 360,000 tested, 4.4% active. AID 504333; further: potency means the concentration at half of the fitted maximal effect; on the % scale 0 is the no-effect control and ±100 the full control effect; nearly all actives have a fitted effect of over 60% in size
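AlphaScreen displacement: compounds (up to 110uM) incubated 30 min at room temperature with a preformed 50 nM BAZ2B/50 nM biotinylated H3K14Ac peptide complex in PBS pH 7.4 with Tween-20. Donor and acceptor beads at 10 ug/mL final added, 20 min light-protected before reading.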
PLK1 PBD block: inhibitors of human PLK1 polo-box domain binding | P53350 | Potency, µM, without a hit: max response, negative = inhibition, hits mostly inhibitors | Plk1 PBD binding of FITC phosphopeptide, fluorescence polarization | AID 720504 | 360,000 tested, 2.8% active; further: potency means the concentration at half of the fitted maximal effect; series mostly up to about 57 µM; on the % scale 0 is the no-effect control and ±100 the full control effect; nearly all actives have a fitted effect of over 65% in size
Target sequence (P53350 whole entry, looked up, the tested form may be a part): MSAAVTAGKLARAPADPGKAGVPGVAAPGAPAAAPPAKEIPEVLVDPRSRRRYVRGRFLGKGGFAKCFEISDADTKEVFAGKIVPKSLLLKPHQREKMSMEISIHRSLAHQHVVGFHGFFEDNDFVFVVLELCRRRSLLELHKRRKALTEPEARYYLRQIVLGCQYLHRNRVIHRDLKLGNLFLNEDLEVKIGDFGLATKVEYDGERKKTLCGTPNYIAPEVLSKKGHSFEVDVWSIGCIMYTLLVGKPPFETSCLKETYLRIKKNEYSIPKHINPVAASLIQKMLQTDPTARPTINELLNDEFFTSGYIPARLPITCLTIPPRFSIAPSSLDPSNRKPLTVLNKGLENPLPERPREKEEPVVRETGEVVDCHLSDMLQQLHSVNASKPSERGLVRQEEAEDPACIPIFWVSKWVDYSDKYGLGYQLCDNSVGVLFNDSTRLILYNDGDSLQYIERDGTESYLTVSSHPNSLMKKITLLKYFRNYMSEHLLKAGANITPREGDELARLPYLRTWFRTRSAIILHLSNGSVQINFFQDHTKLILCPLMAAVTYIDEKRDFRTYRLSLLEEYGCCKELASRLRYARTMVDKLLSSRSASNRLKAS
JMJD2A Tudor inh: JMJD2A Tudor domain (human) inhibition; Potency, µM (highest dose often 114 µM), for inactives: at the top dose activity change, negative = inhibition, actives largely listed as inhibitors; AlphaScreen JMJD2A-Tudor / H3K4me3 peptide binding; 390,000 tested, 4.4% active; O75164; AID 504339; further: potency means the concentration at half of the fitted maximal effect; on the % scale 0 is the no-effect control and ±100 the full control effect; nearly all actives have a fitted effect of over 50% in size
PI5P4Ka inh: blocks human PI5P4K alpha kinase activity. P48426. PI5P4Kalpha enzyme, ADP-Glo luminescence, 60 min; hits give low values. max response, %. 330,000 tested, 1.2% active. AID 652105; active means max response of -50% or lower; inconclusive means between -30% and -50%; inactive means -30% or higher; further: value at the top dose of about 77 µM; on the % scale 0 is the no-effect control and ±100 the full control effect
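ADP-Glo luminescence end-point after a 60 min room-temperature kinase reaction. PI5P4Kalpha and substrate in HEPES pH 7.4 buffer with EGTA, 0.1% CHAPS and 5% DMSO; ATP at 5 microM final.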
HP1b chromo inh: HP1-beta chromodomain-methylated histone interaction inhibition. AlphaScreen HP1-beta / biotin-H3K9me3 peptide binding. P83916. Potency, µM (top dose mostly 114 µM), for inactives: top-dose activity change, negative = inhibition, most hits filed as inhibitors. 390,000 tested, 0.56% active; further: potency means the concentration at half of the fitted maximal effect; nearly all actives have a fitted effect of over 70% in size
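HP1-beta protein (50 nM final) preincubated 30 min at room temperature with biotinylated H3(1-18)K9me3 peptide (50 nM) in PBS pH 7.4, 0.01% Tween-20, then compound added for 30 min. AlphaScreen streptavidin donor/nickel chelate acceptor beads (10 ug/mL final), 30 min dark, luminescence read.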
Numbers without * were called inactive; [ ] = another dose, or the depositor's remark. Rows were chosen to be rich in hits. Some 12% of all compounds tested hit in one or more screens of this group. Unless noted, the call rests on the fitted dose curve; in most records, active means well fitted curve in the direction sought with a large enough effect; inconclusive means small, poorly fitted or top-dose-only effect, or another doubt; inactive means no such curve, though single readings can be large; an effect the other way counts as inactive or inconclusive.

Cc1nc2cncnc2n(C2CC2)c1=O was read as G9a block -32%[0.501 µM].
Screening CC(=O)c1ccc(Nc2ccc([N+](=O)[O-])c3nonc23)cc1 returned G9a block inconclusive, BAZ2B block inconclusive, PLK1 PBD block -9%, JMJD2A Tudor inh -30%, PI5P4Ka inh -9 and HP1b chromo inh -9%.
Screening CCC(=O)Nc1nc(-c2ccc3c(c2)OCCO3)cs1 returned G9a block -12%[59 µM], BAZ2B block -6%, PLK1 PBD block -7%, JMJD2A Tudor inh -15%, PI5P4Ka inh -9 and HP1b chromo inh 53%.
For Cc1ccc(C)c(NC(=O)Cn2c(=O)n(Cc3ccc4c(c3)OCO4)c(=O)c3oc4ccccc4c32)c1 the results were G9a block -8%[59 µM], BAZ2B block -7%, JMJD2A Tudor inh -14% and HP1b chromo inh 16%.
For CCOC(=O)c1ccccc1NC(=O)CN(c1ccccc1OC)S(=O)(=O)c1ccc(C)cc1 the results were G9a block -9%[59 µM], BAZ2B block -2%, JMJD2A Tudor inh inconclusive and HP1b chromo inh 48%.
CCOC(=O)c1[nH]cnc1C(=O)Nc1cccc(Cl)c1 was read as G9a block inconclusive, BAZ2B block 89µM*, PLK1 PBD block -9%, JMJD2A Tudor inh -15%, PI5P4Ka inh 7 and HP1b chromo inh 3%.
`C/C=C/C=C/C(=O)N1CC2(CC(c3cccc(NC(=O)/C=C/C)c3)=NO2)C[C@@H]1C(N)=O` (stereo partly drawn) gave G9a block inconclusive, BAZ2B block -2%, PLK1 PBD block -17%, JMJD2A Tudor inh -30%, PI5P4Ka inh -51* and HP1b chromo inh 14%.
`Cc1nc2sc3c(c2c(=O)[nH]1)CCCC3` gave G9a block 32%, BAZ2B block -2%, PLK1 PBD block -11%, JMJD2A Tudor inh -12%, PI5P4Ka inh -7 and HP1b chromo inh 27%.
For O=C(NN1C(=O)NC2(CCCCC2)C1=O)c1ccc(-c2ccc([N+](=O)[O-])cc2)o1 the results were G9a block 79µM*, BAZ2B block -29%, PLK1 PBD block -19%, JMJD2A Tudor inh -34%, PI5P4Ka inh -24 and HP1b chromo inh 1%.
Cc1cccc(CN(CC(=O)N/N=C/c2ccco2)S(=O)(=O)c2ccc(Cl)cc2)c1 was read as G9a block inconclusive, BAZ2B block 50µM*, PLK1 PBD block -20%, JMJD2A Tudor inh 79µM*, PI5P4Ka inh -23 and HP1b chromo inh inconclusive.
For Cc1[nH]c2ccccc2c1C(c1ccccn1)N1CCC(C(N)=O)CC1 (stereo not drawn) the results were G9a block 1.6µM*, PLK1 PBD block 6.7µM*, JMJD2A Tudor inh inconclusive, PI5P4Ka inh 22 and HP1b chromo inh -34%.
Cn1cc(CNC(=O)CC2C(=O)NCCN2CC(C)(C)C)cn1 (stereo not drawn) was read as G9a block 50µM*, BAZ2B block 2%, PLK1 PBD block -14%, JMJD2A Tudor inh -4%, PI5P4Ka inh 2 and HP1b chromo inh 10%.
`CN1CCN(C(=S)c2ccc(-c3cccc(Cl)c3Cl)o2)CC1` gave G9a block 40µM*, BAZ2B block inconclusive, PLK1 PBD block -2%, JMJD2A Tudor inh 28µM*, PI5P4Ka inh 11 and HP1b chromo inh 45µM*.
For COc1ccc(NC(=O)Cn2c(=O)n(Cc3ccccc3Cl)c(=O)c3cc(OC)c(OC)cc32)cc1OC the results were G9a block 4%[59 µM], BAZ2B block -1%, JMJD2A Tudor inh -14% and HP1b chromo inh 11%.
`CC(C)n1nnnc1SCC(=O)N(C)C1CCS(=O)(=O)C1` (stereo not drawn) gave PLK1 PBD block -1%, JMJD2A Tudor inh -1%, PI5P4Ka inh -1 and HP1b chromo inh 20%.
For CN(C)c1ccc(CNc2ccccn2)cc1 the results were G9a block inconclusive, BAZ2B block 50µM*, PLK1 PBD block -5%, JMJD2A Tudor inh 56µM*, PI5P4Ka inh -2 and HP1b chromo inh -14%.
Screening COc1ccc(C(C(=O)NC(C)C)N(C(=O)CCC(=O)Nc2nccs2)c2ccccc2F)cc1 (stereo not drawn) returned G9a block -2%, BAZ2B block -8%, PLK1 PBD block 13µM*, JMJD2A Tudor inh inconclusive, PI5P4Ka inh -3 and HP1b chromo inh inconclusive.
COc1ccc(-c2c(C)n([O-])c(C)c(C)[n+]2=O)cc1 was read as G9a block 11%, BAZ2B block 9%, PLK1 PBD block 24µM*, JMJD2A Tudor inh inconclusive, PI5P4Ka inh 1 and HP1b chromo inh -4%.
For NC(=O)N/N=C1\c2ccccc2-c2c(C(N)=O)cccc21 the results were G9a block 7%, BAZ2B block -6%, PLK1 PBD block -11%, JMJD2A Tudor inh -9%, PI5P4Ka inh -2 and HP1b chromo inh 12%.
COc1cc(/C=C/C(=O)C2C(=O)C=C(C)OC2=O)cc(OC)c1O (stereo not drawn) was read as G9a block 50µM*, BAZ2B block 56µM*, PLK1 PBD block 35%, JMJD2A Tudor inh -31%, PI5P4Ka inh 3 and HP1b chromo inh -2%.
`COc1ccc(Nc2nc(N)nc(CN3CCN(c4ccc(F)cc4)CC3)n2)cc1` gave G9a block inconclusive, BAZ2B block inconclusive, PLK1 PBD block -1%, JMJD2A Tudor inh inconclusive, PI5P4Ka inh 3 and HP1b chromo inh 20%.
`COC(=O)N1CCC2(CCN(C(=O)Nc3cccc(F)c3)CC2)CC1` gave G9a block -3%[12.7 µM].
For Cc1ccc(C)c(N2CCN(c3ncnc4c3cnn4-c3ccccc3)CC2)c1 the results were G9a block inconclusive, BAZ2B block -5%, PLK1 PBD block 27µM*, JMJD2A Tudor inh inconclusive, PI5P4Ka inh 6 and HP1b chromo inh 13%.
Screening CCN(CC)c1ccc(CNC23CN4CN(CN(C4)C2)C3)cc1 returned G9a block 3.2µM*, BAZ2B block -30%, PLK1 PBD block -1%, JMJD2A Tudor inh inconclusive, PI5P4Ka inh 0 and HP1b chromo inh -5%.
For CC(=O)N1c2c(cc(Br)cc2S(=O)(=O)N2CCN(c3ccccc3F)CC2)CC1C (stereo not drawn) the results were G9a block -12%, BAZ2B block -12%, PLK1 PBD block -3%, JMJD2A Tudor inh -15%, PI5P4Ka inh 2 and HP1b chromo inh 7%.
For O=C(COc1ccc(Cl)c2cccnc12)N1CCOCC1 the results were G9a block 13%[59 µM], BAZ2B block 0%, PLK1 PBD block -11%, JMJD2A Tudor inh -12%, PI5P4Ka inh -1 and HP1b chromo inh 43%.
Screening Cn1c(=O)c(-c2cccc(F)c2)nc2cncnc21 returned G9a block 1%[0.501 µM].

Screens as filed in PubChem BioAssay.
